About 79,000 compounds went through this panel and 15% of them were active in at least one assay; those are over-represented in the sample as a whole. No stated cut-off is given here; in the data, active means growth inhibition above about 70%; inactive means the rest.
Experiments:
[1] = NCI Yeast Anticancer Drug Screen. Data for the wt1 strain (AID 149);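 further: 0% = growth of vehicle-treated wt1 cultures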; settings: S. cerevisiae wt1 strain (SPY 50644) growth inhibition, stronger effect = higher value
How it was run: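 wt1 yeast, compound-treated; % growth inhibition vs vehicle control.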

[2] = NCI Yeast Anticancer Drug Screen. Data for the rad50EPP+ strain (AID 151);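 further: 0% = growth of vehicle-treated control cultures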; settings: S. cerevisiae rad50 mutant strain, stronger effect = higher value
How it was run: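 rad50EPP+ yeast treated with test compounds. Readout: growth vs vehicle control.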

[3] = NCI Yeast Anticancer Drug Screen. Data for the mgt1 strain (AID 153); settings: S. cerevisiae mgt1 mutant growth inhibition, stronger effect = higher value
How it was run: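 Growth inhibition relative to vehicle controls was scored for the mgt1 yeast strain after compound exposure.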

[4] = NCI Yeast Anticancer Drug Screen. Data for the rad50 strain (AID 155);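 further: 0% = growth of vehicle-only cultures of the same strain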; settings: S. cerevisiae rad50 strain growth inhibition, stronger effect = higher value
How it was run: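 Genetically altered yeast (DNA repair pathway); compound treatment; growth inhibition vs vehicle ctrl.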

[5] = NCI Yeast Anticancer Drug Screen. Data for the mec2-1 strain (AID 157); settings: S. cerevisiae mec2-1 strain, stronger effect = higher value
How it was run: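 Growth inhibition is read against vehicle-treated controls after compound exposure of the mec2-1 yeast strain, which is defective in DNA damage repair or cell cycle control.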

[6] = NCI Yeast Anticancer Drug Screen. Data for the rad14 strain (AID 159);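 further: 0% = growth of vehicle-treated control cultures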; settings: S. cerevisiae rad14 strain growth inhibition, stronger effect = higher value
How it was run: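 Test compounds were applied to a repair-deficient yeast strain. Its growth was then compared with that of cultures given vehicle alone, and inhibition was expressed relative to those controls.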

[7] = NCI Yeast Anticancer Drug Screen. Data for the sgs1 mgt1 strain (AID 161);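 further: 0% = growth of cultures given vehicle only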; settings: S. cerevisiae sgs1 mgt1 strain, stronger effect = higher value
How it was run: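 Yeast cells carrying a defined DNA-repair defect were exposed to test compounds. Growth inhibition was measured relative to vehicle-treated controls.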

[8] = NCI Yeast Anticancer Drug Screen. Data for the CLN2oe strain (AID 163);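 further: 0% = growth of vehicle-only control cultures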; settings: S. cerevisiae CLN2oe strain, stronger effect = higher value
How it was run: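 Compound-treated yeast; growth vs vehicle ctrl = % inhibition. Genetically altered strain (cell-cycle control).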

[9] = NCI Yeast Anticancer Drug Screen. Data for the cln2 rad14 strain (AID 165);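 further: 0% = growth equal to vehicle treated cultures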; settings: S. cerevisiae cln2 rad14 strain, stronger effect = higher value
How it was run: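 Growth inhibition, relative to vehicle-treated controls, is the read-out. The test organism is a yeast strain with defined genetic alterations, cln2 rad14.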

[10] = NCI Yeast Anticancer Drug Screen. Data for the bub3 strain (AID 167); settings: S. cerevisiae bub3 mutant strain, stronger effect = higher value
How it was run: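 Yeast carrying a defined mutation is treated with each compound, and growth is compared with that of vehicle-exposed cells to give inhibition.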

[11] = NCI Yeast Anticancer Drug Screen. Data for the wt2 strain (AID 169);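 further: 0% = growth of vehicle-treated yeast cultures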; settings: S. cerevisiae wt2 strain growth inhibition, stronger effect = higher value
How it was run: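 Compound exposure of yeast; growth compared with vehicle controls; inhibition reported.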

[12] = NCI Yeast Anticancer Drug Screen. Data for the mlh1 strain (AID 171);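 further: 0% = growth of vehicle-treated control cultures of the same strain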; settings: S. cerevisiae mlh1 strain growth inhibition, stronger effect = higher value
How it was run: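 Compounds are applied to a genetically altered yeast strain, and its growth is compared with that of vehicle-treated cultures to give percent inhibition.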

[13] = NCI Yeast Anticancer Drug Screen. Data for the sgs1 strain (AID 173);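 further: 0% = growth of vehicle-only control cultures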; settings: S. cerevisiae sgs1 mutant, stronger effect = higher value
How it was run: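 Compounds applied to genetically altered yeast; growth compared with vehicle-treated cultures to give % inhibition.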

[14] = NCI Yeast Anticancer Drug Screen. Data for the mlh1 rad18 strain (AID 175); settings: S. cerevisiae mlh1 rad18 strain growth inhibition, stronger effect = higher value
How it was run: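 Cells of a genetically altered yeast strain, deficient in DNA damage repair, were treated with compound. Their growth was then compared with that of vehicle-treated cultures to give inhibition.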

[15] = NCI Yeast Anticancer Drug Screen. Data for the rad18 strain (AID 177); settings: S. cerevisiae rad18 mutant growth inhibition, stronger effect = higher value
How it was run: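 Compounds are applied to a repair-deficient yeast strain, and growth is compared with that of vehicle-treated cultures to give percent inhibition.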

[16] = at 5.0 µM (retest, dose inferred, filed as 0.5)
[17] = at 50.0 µM (retest, dose inferred, filed as 5.0)

Measured: growth inhibition

COc1cc(NCCCCCNC(C)C)c2ncccc2c1Cl
inactive: [1]; at 1.2 µM -2% | [1]; at 3.7 µM 3% | [1]; at 11.0 µM 1% | [1]; at 33.0 µM 2% | [1]; at 100.0 µM -8% | [2]; at 1.2 µM 1% | [2]; at 3.7 µM -1% | [2]; at 11.0 µM 1% | [2]; at 33.0 µM 9% | [2]; at 100.0 µM 13% | [3]; at 1.2 µM -5% | [3]; at 3.7 µM -3% | [3]; at 11.0 µM 1% | [3]; at 33.0 µM 3% | [3]; at 100.0 µM 33% | [4]; at 1.2 µM -1% | [4]; at 3.7 µM 2% | [4]; [16] 8% | [4]; at 11.0 µM 4% | [4]; at 33.0 µM 7% | [4]; [17] 12% | [4]; at 50.0 µM 49.7% | [4]; at 100.0 µM 24% | [5]; at 1.2 µM -1% | [5]; at 3.7 µM 2% | [5]; [16] -3% | [5]; at 11.0 µM 3% | [5]; at 33.0 µM 4% | [5]; [17] 13% | [5]; at 50.0 µM 6.65% | [5]; at 100.0 µM 10% | [6]; at 1.2 µM 0% | [6]; at 3.7 µM 5% | [6]; at 11.0 µM 15% | [6]; at 33.0 µM 24% | [6]; at 100.0 µM 24% | [7]; [16] 5% | [7]; [17] 28% | [7]; at 50.0 µM 52.5% | [8]; at 1.2 µM 0% | [8]; at 3.7 µM -6% | [8]; at 11.0 µM 6% | [8]; at 33.0 µM 14% | [8]; at 100.0 µM 36% | [9]; [16] 8% | [9]; [17] 41% | [9]; at 50.0 µM 26.8% | [10]; at 1.2 µM -2% | [10]; at 3.7 µM -1% | [10]; [16] 6% | [10]; at 11.0 µM 3% | [10]; at 33.0 µM 11% | [10]; [17] 38% | [10]; at 50.0 µM 36.5% | [10]; at 100.0 µM 25% | [11]; at 1.2 µM -2% | [11]; at 3.7 µM -1% | [11]; at 11.0 µM 0% | [11]; at 33.0 µM 7% | [11]; at 100.0 µM 6% | [12]; at 1.2 µM -1% | [12]; at 3.7 µM -1% | [12]; at 11.0 µM 1% | [12]; at 33.0 µM 7% | [12]; at 100.0 µM 15% | [13]; at 1.2 µM -1% | [13]; at 3.7 µM -2% | [13]; at 11.0 µM 3% | [13]; at 33.0 µM 13% | [13]; at 100.0 µM 23% | [14]; [16] 5% | [14]; [17] 38% | [14]; at 50.0 µM 56.8% | [15]; at 1.2 µM -1% | [15]; at 3.7 µM -4% | [15]; at 11.0 µM -1% | [15]; at 33.0 µM 5% | [15]; at 100.0 µM 13%
